Values without a mark were called inactive. Results filed as inconclusive are left out. Entries that show only a call come without a potency. Active and inactive are the calls of the source. The call rests on the fitted dose curve; in most records, active means well fitted curve in the direction sought with a large enough effect; inconclusive means small, poorly fitted or top-dose-only effect, or another doubt; inactive means no such curve, though single readings can be large; an effect the other way counts as inactive or inconclusive.
Experiments:
[1] = qHTS assay for measurement of the activity of small molecule inhibitors on Zika virus induced Caspase-3 activity in human astrocytoma cells (AID 1224859)
Procedure, shortened: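 Human SNB-19 astrocytoma cells in RPMI 1640 with 10% FBS receive compound one hour ahead of Zika virus at 2 FFU/cell. After 6 h infection, caspase-3/7 activity is detected by Caspase-Glo luminescence.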

[2] = qHTS assay to identify small molecule inhibitors of chordoma cells - UCH-1 (AID 1259355); further: nearly all actives have a fitted effect of over 55% in size
Procedure, shortened: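 800 cells/well, overnight attach; compounds pinned at 15 concs, then auranofin/camptothecin/doxorubicin/rubitecan/topotecan combo added; 48hr 37 C, 5% CO2; CellTiter-Glo, 30min RT, luminescence.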

[3] = qHTS assay to identify small molecule inhibitors of chordoma cells - UCH-2 (AID 1259356); further: series mostly up to about 46 µM
[4] = P-glycoprotein substrates identified in KB-8-5-11 adenocarcinoma cell line, qHTS therapeutic library screen (AID 1346987); further: series mostly up to about 44 µM; nearly all actives have a fitted effect of over 65% in size
Procedure, shortened: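 Luminescence from CellTiter-Glo, read 5 min after addition, quantified survival of KB-8-5-11 (P-gp-overexpressing) cells exposed to compounds for 72 h. AC50 was derived from concentration-response curves.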

[5] = NS1 protein of Zika virus - qHTS assay to identify small molecule inhibitors in human HEK 293 cells (AID 1347053); further: series mostly up to about 46 µM; nearly all actives have a fitted effect of over 55% in size
Procedure, shortened: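 In this cell-based screen, HEK 293 cultures received compound for one hour before Zika MR766 at MOI = 0.5. NS1 was quantified 24 hours later by TR-FRET, normalized to virus-free wells and infected wells.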

[6] = qHTS of pediatric cancer cell lines to identify multiple opportunities for drug repurposing: Primary screen for TC32 cells (AID 1347089); further: nearly all actives have a fitted effect of over 60% in size; further: potency means the concentration at half of the fitted maximal effect
Procedure, shortened: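 A viability screen of TC32 cells was run over 48 h, with primary MIPE doses spanning 0.78 nM–46 µM and NPC doses 0.59 nM–46 µM. ATP luminescence (CellTiter-Glo) served as the read-out.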

[7] = qHTS of pediatric cancer cell lines to identify multiple opportunities for drug repurposing: Primary screen for DAOY cells (AID 1347090); further: series mostly up to about 46 µM; nearly all actives have a fitted effect of over 55% in size
Procedure, shortened: (§1)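 Cell viability, CellTiter-Glo luminescence; 500-1,000 cells/well, 8- or 11-point titration, 48 h compound exposure at 37 degrees C, 5% CO2. Controls: DMSO neutral, bortezomib 2.3 µM final as positive.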

[8] = qHTS of pediatric cancer cell lines to identify multiple opportunities for drug repurposing: Primary screen for SJ-GBM2 cells (AID 1347091)
Procedure, shortened: as §1

[9] = qHTS of pediatric cancer cell lines to identify multiple opportunities for drug repurposing: Primary screen for SK-N-MC cells (AID 1347093); further: series mostly up to about 46 µM
Procedure, shortened: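 Metabolically active cells were quantified by ATP-dependent luminescence (CellTiter-Glo, 15 min at room temperature) following 48 h treatment. Cells had been plated at 500-1,000 per well and settled for 5 h beforehand.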

[10] = qHTS of pediatric cancer cell lines to identify multiple opportunities for drug repurposing: Primary screen for BT-37 cells (AID 1347094); further: series mostly up to about 57 µM
Procedure, shortened: (§2)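 Quantitative HTS format: each compound titrated (MIPE 11 points from 0.78 nM, NPC 8 points from 0.59 nM) onto cells plated 5 hours earlier. After 48 h at 37 degrees C, CellTiter-Glo luminescence was recorded.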

[11] = qHTS of pediatric cancer cell lines to identify multiple opportunities for drug repurposing: Primary screen for NB-EBc1 cells (AID 1347095)
Procedure, shortened: as §2

[12] = qHTS of pediatric cancer cell lines to identify multiple opportunities for drug repurposing: Primary screen for A673 cells (AID 1347092); further: nearly all actives have a fitted effect of over 45% in size
Procedure, shortened: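 Titration-based qHTS on A673 cells: MIPE compounds spanned 11 points (0.78 nM to 46 µM final), NPC compounds 8 points (0.59 nM to 46 µM final). Viability after 48 h was measured by ATP luminescence.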

Row | Structure (SMILES) | outcome [1] | Potency [2] | Potency [3] | Potency [4] | Potency [5] | Potency [6] | Potency [7] | Potency [8] | Potency [9] | Potency [10] | Potency [11] | Potency [12]
1 | COc1cc(C)nc(-n2nc(C)cc2OC)n1 | inactive | inactive | inactive | inactive | inactive | inactive | inactive | inactive | inactive | inactive | inactive | 
2 | CC1(COc2ccc(CC3SC(=O)NC3=O)cc2)CCCCC1 (stereo not given) | inactive | inactive | inactive | inactive | inactive |  | inactive | inactive | inactive | inactive | inactive | inactive
3 | COc1cc(C(=O)NCc2ccc(OCCN(C)C)cc2)cc(OC)c1OC | inactive | inactive | inactive | inactive | inactive |  | inactive | inactive | inactive | inactive | inactive | inactive
4 | O=C(CCCN1CC=C(n2c(=O)[nH]c3ccccc32)CC1)c1ccc(F)cc1 | inactive | inactive | inactive | inactive | inactive |  | inactive | inactive |  |  | inactive | 
5 | CN(C)CCN1C(=O)c2ccccc2N(C)c2ccccc21 | inactive | inactive | inactive | inactive | inactive |  | inactive | inactive | inactive | inactive | inactive | 
6 | CCc1oc2ccccc2c1C(=O)c1cc(Br)c(O)c(Br)c1 | inactive | inactive | inactive | inactive | inactive | inactive |  |  |  | inactive |  | 
7 | CCOC(=O)[C@@](C)(N)Cc1ccc(O)c(O)c1 | inactive | inactive | inactive | inactive | inactive | 21 µM (active) |  | inactive |  | inactive | inactive | 
8 | CCC(Cc1c(I)cc(I)c(N)c1I)C(=O)O (stereo not given) | inactive | inactive | inactive | inactive | inactive |  | inactive | inactive | inactive | inactive | inactive | inactive
9 | CO[C@H]1C=CO[C@@]2(C)Oc3c(C)c(O)c4c(O)c(c(/C=N/N5CCN(C)CC5)c(O)c4c3C2=O)NC(=O)/C(C)=C\C=C[C@H](C)[C@H](O)[C@@H](C)[C@@H](O)[C@@H](C)[C@H](OC(C)=O)[C@@H]1C | inactive | inactive | inactive |  | inactive | inactive | inactive | inactive |  | inactive | inactive | inactive
10 | CC1CCc2c(N3CCC(O)CC3)c(F)cc3c(=O)c(C(=O)O)cn1c23 (stereo not given) | inactive | inactive | inactive |  | inactive | inactive | inactive | inactive | inactive | inactive | inactive | inactive
11 | Nc1ccc(C(=O)NCC(=O)O)cc1 | inactive | inactive | inactive |  | inactive | inactive | inactive | inactive |  | inactive | inactive | inactive
12 | CC(=O)NC(=O)c1ccccc1O | inactive | inactive | inactive |  | inactive | inactive | inactive | inactive | inactive | inactive | inactive | inactive
13 | CN1CCc2cccc3c2[C@H]1Cc1ccc(O)c(O)c1-3 | inactive | inactive | inactive |  | inactive |  |  |  |  |  |  | 
14 | C#C[C@]1(O)CC[C@H]2[C@@H]3[C@H](C)CC4=C(CCC(=O)C4)[C@H]3CC[C@@]21C | inactive | inactive | inactive |  | inactive | inactive | inactive | inactive |  | inactive | inactive | inactive
15 | c1ccc(-c2nc[nH]c2-c2ccccc2)cc1 | inactive | inactive | inactive |  | inactive | inactive | inactive | inactive | inactive | inactive | inactive | inactive
16 | CCCCOC(=O)CC(CC(=O)OCCCC)(OC(C)=O)C(=O)OCCCC | inactive | inactive | inactive |  | inactive | inactive | inactive | inactive | inactive | inactive | inactive | inactive
17 | CN1CCN(C2=Nc3ccccc3Sc3ccc(Cl)cc32)CC1 | inactive | inactive | inactive |  | inactive | inactive | inactive | inactive | inactive | inactive | inactive | inactive
18 | COC(=O)C(c1ccccc1Cl)N1CCc2sccc2C1 (stereo not given) | inactive | inactive | inactive |  | inactive | inactive | inactive | inactive | inactive | inactive | inactive | inactive
19 | CCOC(=O)Nc1ccc2c(c1)N(C(=O)CCN1CCOCC1)c1ccccc1S2 | inactive | inactive | inactive |  | inactive | inactive | inactive | inactive | inactive | inactive | inactive | inactive
20 | COc1ccc(CN(CCN(C)C)c2ncccn2)cc1 | inactive | inactive | inactive |  | inactive | inactive | inactive | inactive | inactive | inactive | inactive | inactive
